# Reference: PubChem BioAssay AID1839 (Johns Hopkins Ion Channel Center, 2009)
# The campaign covered roughly 2,400 compounds. About 220 (9.2%) were called active. Many of the other results were omitted from the sample, so actives are more common in it than they were. Values without a mark were called inactive.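 The calls were made as follows: active = signal change above the mean of dofetilide-free buffer controls plus 3 SD, so a positive margin; inactive = the rest.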
# Experiment: nonspecific flux effects in parental CHO-K1, confirmation, counter-screen for hERG block protection project, cell-based, CHO-K1 parental line, FluxOR thallium flux (AID 1839);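 also: compounds applied alone with no dofetilide to cells lacking hERG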
# Conditions: CHO-K1 parental cells, FluxOR thallium flux fluorescence; at 10 µM
row,Compound,"signal change vs control minus 3*SD hit threshold (margin above threshold, higher = more increase)"
1,CN(NC1OC(=O)c2ccccc21)c1ccccc1[N+](=O)[O-] (stereo unspecified),-30.9%
2,O=C(Cc1cccs1)Nn1c(Cc2cccs2)nc2ccccc2c1=O,-15.1%
3,CCc1ccc(NC(=O)C(=O)NNC(=O)c2cccc(OC)c2)cc1,41.3% (active)
4,C=CCNC(=S)Nc1sc2c(c1C(=O)OCC)CC(C)(CC)OC2 (stereo unspecified),-1.5%
5,COc1cc(S(=O)(=O)NCC2COCCO2)ccc1-n1cnnn1 (stereo unspecified),-28.3%
6,S=c1nc(COc2ccccc2)[nH]c2ccccc12,59.3% (active)
7,CCN(CCCn1c(=S)[nH]c2ncccc2c1=O)c1ccccc1,-29.7%
8,Cc1[nH]n(-c2ccc(F)cc2)c(=O)c1/C=N/c1sc2c(c1C#N)CCCC2,-1.9%
9,O=C(O)CSc1nc2ccccc2nc1Cc1ccccc1F,-22.7%
10,Cc1ccc(-c2csc3nc[nH]c(=S)c23)cc1C,-21.7%
11,COc1ccc(OC)c(NC(=O)COC(=O)c2ccc(-n3cnnn3)cc2)c1,-34.5%
12,COc1ccc(C)cc1NC(=O)Nc1ccc(C(=O)N2CCCC2)cc1,-20.5%
13,Cc1ccc(C(=O)CC(=O)c2ccccc2C)c(O)c1,-34%
14,CC1=[N+]([O-])C(C)(C)C(c2ccc(Br)cc2)=[N+]1[O-],-17%
15,CCC(C)c1ccccc1NC(=S)NC(=O)c1ccco1 (stereo unspecified),40% (active)
16,CC(=O)NC1C(Oc2ccccc2C)OC(CO)C(O)C1O (stereo unspecified),-23.9%
17,CC(C1CC2CCC1C2)n1c(-c2cccs2)n[nH]c1=S (stereo unspecified),-18.6%
18,COc1ccc(C)cc1NC(=O)C(=O)NNC(=O)c1ccco1,23.7% (active)
19,O=C1NC(=S)SC1=C1CCCCCC1,26% (active)
20,O=c1c2cc(Cl)ccc2nc(-c2ccc([N+](=O)[O-])cc2)n1O,4.5% (active)
21,O=C(COc1ccc2c3c(c(=O)oc2c1)CCC3)N[C@@H](Cc1ccccc1)C(=O)O,-5.5%
22,Cc1ccnc(N2CCC(C(=O)Nc3ccc(Oc4ccccc4)cc3)CC2)n1,-28.4%

row,Compound,"signal change vs control minus 3*SD hit threshold (margin above threshold, higher = more increase)"
1,CCOC(=O)c1sc2ncnc(NCc3ccco3)c2c1C,1.7% (active)
2,COc1ccc(C(=O)CC(=O)C(=O)Nc2ccc(C)c(C)c2)cc1,-27.5%
3,Cc1cccc(N/C(N)=N/c2nc(C)cc(=O)[nH]2)c1,-33%
4,COc1ccc(N2C(=O)/C(=C/c3cccs3)NC2=S)cc1,-29.8%
5,Cc1nn(-c2ccc(Cl)cc2)c2sc(C(=O)c3c(N)n(C)c(=O)n(C)c3=O)cc12,-34.5%
6,COc1cccc(OCC(=O)NNC(=O)C(=O)Nc2ccc(OC)cc2OC)c1,-21.1%
7,CCC1(C)Cc2c(sc3nc(SC)[nH]c(=S)c23)CO1 (stereo unspecified),48.8% (active)
8,Cc1cccc(C(=O)NNC(=S)NC(=O)c2ccccc2)c1,-45%
9,COc1cc(NC(=O)c2ccccc2)c(OC)cc1NC(=O)Cc1ccc(Br)cc1,-10.9%
10,CC(C)(C)NC(=O)C(=O)NNC(=O)COc1ccccc1,-32.8%
11,O=C(NC(=S)N1CCCc2ccccc21)c1ccc(Br)cc1,-8.9%
12,O=C(Nc1nc(-c2ccccc2)c(-c2ccccc2)o1)c1ccc(F)cc1,-18.6%
13,CCOC(=O)C1=NN(C(=O)c2ccc(C)cc2)C(O)(c2ccc(Cl)cc2)C1 (stereo unspecified),50.6% (active)
14,CC(C)n1c(=S)[nH]c2scc(-c3cccs3)c2c1=O,28.9% (active)
15,CCOc1ccc(-c2c(=O)n(O)c3ccccc3[n+]2[O-])cc1,19.7% (active)
16,CC1(C)Cc2c(sc3[nH]c(=S)n(Cc4ccccc4)c(=O)c23)CO1,-22.2%
17,C=CCN(CC=C)C(=S)NC(=O)c1ccc(OC)cc1,-14.4%
18,COc1cccc(C(=O)CC(=O)C(=O)Nc2ccc(C)cc2Cl)c1,-9.2%
19,O=c1c2cc(Br)ccc2nc(-c2cccc(C(F)(F)F)c2)n1O,69.7% (active)
20,CCc1ccc(NC(=S)Nc2cccc(OC)c2)cc1,-32.4%
21,COc1ccc(NC(=O)C(=O)NNC(=O)COc2ccc(OC)cc2)cc1,-38%
22,CCCn1nnnc1SCC(=O)Nc1nnc(CC)s1,-22.9%

row,Compound,"signal change vs control minus 3*SD hit threshold (margin above threshold, higher = more increase)"
1,O=C(NC(=S)Nc1cccc(Cl)c1N1CCCCC1)c1ccco1,-27.7%
2,CC1=C(C#N)C(Nc2cc(C)ccn2)(C(F)(F)F)C(=O)N1 (stereo unspecified),-31.1%
3,CC1CCCCC1n1c(=S)[nH]c2ccccc2c1=O (stereo unspecified),-13.4%
4,O=c1c2cc(Br)ccc2nc(-c2ccc(Cl)cc2)n1O,48.2% (active)
5,Cc1cccc(C(=O)NC(=S)N2CCc3ccccc3C2)c1,-1.3%
6,Cc1ccc(NC(=O)C(=O)NNC(=O)c2ccccc2C)cc1Cl,35% (active)
7,COCCNC(=O)C(c1ccncc1)N(C(=O)Cn1nnc2ccccc21)c1ccc(OC)cc1 (stereo unspecified),-24.4%
8,CC(C)CN1C(=O)/C(=C/c2cccs2)NC1=S,32% (active)
9,COc1ccc(C2N=C(c3ccccc3)C(C)(C)N2O)cc1 (stereo unspecified),-23.4%
10,O=C(CCc1ccccc1Cl)Nc1ccc(S(=O)(=O)N2CCOCC2)cc1,-31.3%
11,O=C1NC(=S)/C(=C\c2ccc(-c3ccccc3Cl)o2)S1,-34.6%
12,Cc1ccc(C(=O)NC(=S)N(C)Cc2ccccc2)cc1,-19.2%
13,Cc1cc(C)nc(SCc2nnc(SCC(=O)Nc3nc(-c4ccccc4)cs3)n2-c2ccccc2)n1,-32%
14,CCOC(=O)c1sc(NC(=S)NC(=O)c2cccc(OC)c2)nc1C,-15.5%
15,NS(=O)(=O)c1ccc(NC(=S)NCc2cccs2)cc1,-30.2%
16,COc1ccccc1/C=C1\SC(=S)N(NS(=O)(=O)c2ccc(C)cc2)C1=O,-41.8%
17,COc1ccccc1Cn1c(=S)[nH]c2ccc(Br)cc2c1=O,-15.7%
18,CC12CCC(C/C1=N\N=C1\NC(=O)/C(=C\c3ccc(Cl)cc3)S1)C2(C)C (stereo unspecified),-20.2%
19,Cc1ccc(C)c2sc(NC(=O)c3nc4ccccc4s3)nc12,-20.2%
20,CCOC(=O)C1CCCCN1Cc1ccc(F)cc1 (stereo unspecified),-18.3%
21,Cc1ccc(OCC(=O)NC(=S)Nc2ccc(Br)cn2)cc1C,-27.8%
22,CSC(=S)N/N=C(\C)c1ccccc1,15.8% (active)
